Data: PubChem BioAssay
Activity calls are given as the source filed them. Unless noted, no rule for the calls is given here.

Experiments:
[1] = A549 cell viability effects, profiling panel, calcein-AM fluorescence, 48 h, basal (AID 1162); settings: higher = more signal; also: test concentration not given here
[2] = adipocyte viability effects, profiling panel, cell-based, 3T3-L1 adipocytes, calcein-AM fluorescence, 48 h, basal (AID 1163); settings: 3T3-L1 adipocytes viability, higher = more signal; also: test concentration not given here
[3] = HepG2 cell viability effects, profiling panel, calcein-AM fluorescence, 48 h, basal (AID 1164); settings: higher = more signal; also: test concentration not given here
[4] = MM1S cell viability effects, profiling panel, calcein-AM fluorescence, 48 h, basal (AID 1165); settings: higher = more signal;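 also: viability of MM1S multiple myeloma cells under basal unstimulated conditions; test concentration not given here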
[5] = basal RPMI8226 viability, no added stimulus, profiling panel, cell-based, calcein-AM fluorescence, 48 h, PK04 Diversity Set (AID 1166); settings: RPMI8226 myeloma viability, higher = more signal;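 also: cells grown under basal conditions without added stimulus; test concentration not given here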
[6] = basal HepG2 mitochondrial membrane potential changes, profiling panel, cell-based, JC-1 fluorescence, 24 h, 100 nL compound (AID 1167); settings: higher = more signal; also: test concentration not given here
[7] = basal 3T3-L1 adipocyte mitochondrial potential changes, profiling panel, cell-based, JC-1 fluorescence, 3T3-L1 adipocytes, 24 h, 100 nL compound (AID 1168); settings: JC-1 mitochondrial fluorescence, higher = more signal, called active from +8 up or from −8 down; also: test concentration not given here
[8] = basal RPMI8226 mitochondrial membrane potential changes, profiling panel, cell-based, JC-1 fluorescence, 24 h, 100 nL compound (AID 1169); settings: RPMI8226 myeloma, JC-1 mitochondrial potential fluorescence, higher = more signal; also: test concentration not given here
[9] = basal MM1S mitochondrial membrane potential changes, profiling panel, cell-based, JC-1 fluorescence, 24 h, 100 nL compound (AID 1170); settings: higher = more signal; also: test concentration not given here
[10] = A549 lung cancer cell viability effects, profiling panel, resazurin fluorescence, 24 h, PK04 Diversity Set (AID 1171); settings: higher = more signal, called active from +8 up or from −8 down; also: test concentration not given here
[11] = HepG2 liver cancer cell viability effects, profiling panel, resazurin fluorescence, 24 h, PK04 Diversity Set (AID 1172); settings: higher = more signal; also: test concentration not given here
[12] = basal S. cerevisiae growth modulation, no modifier, primary screen, OD600, strain BY4716, 24 h, basal condition (AID 1173); settings: OD600, 24 h, higher = more signal, called active from +8 up or from −8 down
[13] = MM1S myeloma cell viability, profiling panel, resazurin fluorescence, basal, 24 h, PK04 Diversity Set (AID 1174); settings: higher = more signal, called active from +8 up or from −8 down;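 also: MM1S multiple myeloma cell line; test concentration not given here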
[14] = target: Dihydroorotate dehydrogenase (quinone), mitochondrial (Plasmodium falciparum (isolate 3D7)) (UniProt Q08210); experiment: PfDHODH enzyme inhibitors, primary screen, biochemical, C-terminal His tag, absorbance 600 nm (AID 1175); settings: DCIP absorbance 600 nm, higher = more signal, called active from +8 up or from −8 down;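 also: recombinant parasite enzyme with a five histidine tag at its C terminus; test concentration not given here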
[15] = P. aeruginosa biofilm formation inhibitors, primary screen, strain PAO1, LB-PBS medium, absorbance 600 nm (AID 1176); also: test concentration not given here; settings: P. aeruginosa PAO1 growth/biofilm, A600, 12 h; higher = more signal
[16] = S. cerevisiae RM11-1a growth modifiers, primary screen, strain RM11-1a, OD600, basal, 24 h (AID 1177); settings: OD600, 24 h, higher = more signal, called active from +8 up or from −8 down;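 also: cultures grown under basal conditions with no added stressor; test concentration not given here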
[17] = E. coli acrAB mutant growth effects, primary screen, E. coli filamentation inducers, strain DRC39, OD650, 24 h (AID 1178); settings: higher = more signal, called active from +8 up or from −8 down;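 also: growth measured as culture turbidity by optical density at 650 nm; test concentration not given here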
[18] = E. coli acrAB mutant growth effects, primary screen, E. coli filamentation inducers, strain DRC39, OD650, 48 h (AID 1179);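 also: screen aims at cell division blockers that make cells filament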; settings: E. coli DRC39 delta-acrAB growth, higher = more signal, called active from +8 up or from −8 down
[19] = RPMI8226 myeloma cell viability, profiling panel, resazurin fluorescence, basal, 24 h, PK04 Diversity Set (AID 1180); settings: higher = more signal;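 also: RPMI8826 multiple myeloma cell line at 5000 cells per well; test concentration not given here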
[20] = target: E3 ubiquitin-protein ligase XIAP (Homo sapiens) (UniProt P98170); experiment: XIAP binders, primary screen, biophysical, small-molecule microarray, fluorescence 635 nm (AID 1181); settings: small-molecule microarray binding, higher = more signal;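 also: score merges 667 nm emission and signal to noise over triplicate slides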
E3 ubiquitin-protein ligase XIAP (Homo sapiens), sequence (P98170 whole entry, looked up): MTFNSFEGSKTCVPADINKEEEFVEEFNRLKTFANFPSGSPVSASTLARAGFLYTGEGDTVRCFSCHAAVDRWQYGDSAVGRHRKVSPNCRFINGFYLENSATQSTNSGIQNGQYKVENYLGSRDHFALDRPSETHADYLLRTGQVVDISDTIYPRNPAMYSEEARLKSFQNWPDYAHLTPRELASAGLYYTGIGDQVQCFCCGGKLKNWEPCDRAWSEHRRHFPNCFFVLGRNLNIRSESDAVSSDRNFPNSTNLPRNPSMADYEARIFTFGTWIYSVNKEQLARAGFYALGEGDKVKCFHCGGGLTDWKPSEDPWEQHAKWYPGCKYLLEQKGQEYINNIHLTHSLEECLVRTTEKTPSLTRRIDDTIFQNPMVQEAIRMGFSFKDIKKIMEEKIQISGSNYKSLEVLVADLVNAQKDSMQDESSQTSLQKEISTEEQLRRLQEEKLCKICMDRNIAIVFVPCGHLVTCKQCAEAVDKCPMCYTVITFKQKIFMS

Dihydroorotate dehydrogenase (quinone), mitochondrial (Plasmodium falciparum (isolate 3D7)), sequence (Q08210 whole entry, looked up): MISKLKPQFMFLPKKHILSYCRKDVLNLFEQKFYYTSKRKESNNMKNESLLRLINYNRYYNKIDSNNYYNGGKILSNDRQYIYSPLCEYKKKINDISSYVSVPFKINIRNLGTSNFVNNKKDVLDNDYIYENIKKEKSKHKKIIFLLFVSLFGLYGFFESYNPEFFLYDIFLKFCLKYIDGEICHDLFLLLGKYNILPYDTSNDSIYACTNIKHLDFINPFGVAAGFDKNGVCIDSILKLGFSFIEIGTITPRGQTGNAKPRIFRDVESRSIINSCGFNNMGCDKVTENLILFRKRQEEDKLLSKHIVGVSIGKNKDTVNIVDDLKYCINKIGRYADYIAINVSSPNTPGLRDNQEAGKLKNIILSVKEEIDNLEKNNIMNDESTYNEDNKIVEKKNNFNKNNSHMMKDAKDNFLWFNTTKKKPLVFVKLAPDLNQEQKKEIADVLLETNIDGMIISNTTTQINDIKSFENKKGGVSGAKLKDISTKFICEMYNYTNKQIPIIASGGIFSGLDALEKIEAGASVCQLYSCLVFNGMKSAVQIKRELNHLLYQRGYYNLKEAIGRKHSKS

Row | SMILES | z-score [1] | z-score [2] | z-score [3] | z-score [4] | z-score [5] | z-score [6] | z-score [7] | z-score [8] | z-score [9] | z-score [10] | z-score [11] | z-score [12] | z-score [13] | composite z-score [14] | z-score [15] | z-score [16] | z-score [17] | z-score [18] | z-score [19] | composite z-score [20]
1 | CCOC(=O)[C@H](CC(C)C)NC(=O)CCC1CC(OC(=O)NCCc2ccc(F)cc2)CC2(CCCC(COC(=O)NCCc3ccccc3OC)O2)O1 (stereo not given in full) | 0.239 | -0.227 | -0.204 | -1.35 | -1.41 | 0.481 | 0.293 (inactive) | -0.106 | -0.878 | -0.311 (inactive) | -0.285 | -0.376 (inactive) | 0.311 (inactive) | -0.991 (inactive) | 0.45 (inactive) | 0.354 (inactive) | 0.61 (inactive) | 0.376 (inactive) | 0.441 | -0.0565
2 | C=CC[C@@H]1C=C[C@H](ON=C[C@@H](C)[C@H](OCc2ccccc2)C(C)C)[C@@H](CO)O1 | -0.475 | -0.162 | -0.746 | -1.55 | -0.958 | -1.94 | -0.87 (inactive) | -0.419 | -0.874 | 0.0506 (inactive) | 0.0253 | -5.6 (inactive) | -0.865 (inactive) | -0.408 (inactive) | 0.241 (inactive) | -0.62 (inactive) | -0.295 (inactive) | -0.238 (inactive) | -0.183 | -0.138
3 | CCc1cc2c(nc1CC)CCN(CCC(C)=NO[C@@H](C)c1cn([C@H](CO)Cc3ccccc3)nn1)C2 | 0.669 | 0.367 | 1.8 | 0.73 | 0.18 | 2.44 | 0.254 (inactive) | -0.279 | -0.525 | 0.0367 (inactive) | -0.301 | -0.841 (inactive) | -1.79 (inactive) | -1.3 (inactive) | -0.218 (inactive) | 0.804 (inactive) | 0.294 (inactive) | 0.67 (inactive) | 0.659 | -0.0602
4 | COc1cccc([C@H]2Oc3ccc(OC)cc3C(=NOC[C@@H](O)COCc3ccco3)[C@@H]2O)c1 | 0.451 | 0.558 | 0.819 | 0.667 | 0.414 | -0.959 | 0.461 (inactive) | 0.431 | -0.751 | -1.55 (inactive) | -0.949 | -1.38 (inactive) | -1.19 (inactive) | -1.58 (inactive) | -0.254 (inactive) | -2.29 (inactive) | 0.0207 (inactive) | -0.947 (inactive) | -0.825 | 0.0785
5 | COc1cccc([C@H]2Oc3ccc(OC)cc3C(=NO[C@@H](C)c3cn([C@H](CO)Cc4ccccc4)nn3)[C@@H]2O)c1 | -0.53 | 1.3 | -0.55 | 0.738 | -0.631 | -1.22 | -1.1 (inactive) | -0.722 | 0.339 | -0.819 (inactive) | -1.02 | -0.0439 (inactive) | -0.162 (inactive) | 0.757 (inactive) | -0.102 (inactive) | -0.0779 (inactive) | -0.712 (inactive) | -2.86 (inactive) | 0.22 | -0.0367
6 | CC(CCN1CCCc2nc(C)c(C)cc21)=NO[C@@H](C)c1cc(-c2c(C)cc(C)cc2C)no1 | 0.91 | -0.0581 | 1.42 | -0.603 | -0.843 | 3.04 | -0.127 (inactive) | -0.0137 | -1.08 | -0.102 (inactive) | -0.616 | -1.54 (inactive) | -0.012 (inactive) | -0.837 (inactive) | 0.0525 (inactive) | 0.39 (inactive) | 0.898 (inactive) | -0.158 (inactive) | 0.378 | 0.194
7 | C#CCCCON=C1[C@H]2CCn3c(=O)n(C)c(=O)n3[C@H]2[C@H](O)[C@@H]2O[C@H]12 | 0.0083 | -0.421 | 0.716 | -0.85 | -0.801 | 0.398 | 0.206 (inactive) | -0.253 | 0.00711 | -0.576 (inactive) | -1.33 | -0.492 (inactive) | -1.59 (inactive) | -0.511 (inactive) | -0.568 (inactive) | 0.956 (inactive) | 0.0518 (inactive) | 0.385 (inactive) | -1.93 | -0.391
